Where “and” joins values, the source holds several entries; their conditions need not be identical. Equal values may be shown once. Compounds without any hit were thinned out: in the full panel of roughly 83,000, 20% have a hit.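 Cell lines were cultured in 96-well plates, exposed to a single compound concentration, and assessed for percent growth 48 hours later.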 Unmarked numbers belong to inactive results. Calls of active or inactive are those of the source. How the source made its calls: active means growth percent below 10; inactive means the rest.
system: HL-60(TB) leukemia; assay: NCI-60 one-dose screen, 48 h (100 = growth as untreated, 0 = no growth, -100 = all killed); conditions: 10 µM unless noted

**Q.** How did the growth turn out when C=C(C)[C@@H]1CC[C@]2(C(=O)N[C@H](CO)Cc3ccccc3)CC[C@]3(C)[C@H](CC[C@@H]4[C@@]5(C)CCCNC(C)(C)[C@@H]5CC[C@]43C)[C@@H]12 was run?
**A.** Its growth is -73.3% (active).

**Q.** For CC(O)c1nc2c(c(=O)n(C)c(=O)n2C)n1C (stereo not given), which growth is on record?
**A.** The growth was 100%.

**Q.** How did the growth turn out when S=C(S)NCCc1c[nH]c2ccccc12 was run?
**A.** The growth was 91.4%.

**Q.** With Clc1cnc(Nc2ccc(OCCN3CCCC3)cc2)nc1NCc1ccco1 as the compound, how does the growth read?
**A.** The growth was -26.5% (active).

**Q.** How did the growth turn out when COc1ncc(-c2ccc3ncnc(Nc4cccc(Cl)c4)c3c2)cc1NS(C)(=O)=O was run?
**A.** The growth was 19.1%.

**Q.** How did the growth turn out when O=C1/C(=C/c2ccc(O)cc2)Cc2ccc(Cl)cc21 was run?
**A.** The growth was 60.1%.

**Q.** For O=C(O)c1cn(-c2ccccc2)nc1-c1ccc(O)cc1, which growth is on record?
**A.** The growth was 95.7%.

**Q.** CC(=O)OCC(=O)[C@@]1(O)[C@H](C)C[C@H]2[C@@H]3C=C(C)C4=Cc5c(cnn5-c5ccc(F)cc5)C[C@]4(C)[C@H]3[C@@H](O)C[C@@]21C was tested. Which growth did it give?
**A.** Its growth is 16.3%.

**Q.** How did the growth turn out when O=C1Nc2ccccc2/C1=C/c1cn(C(=O)c2c(Cl)cccc2Cl)c2ccccc12 was run?
**A.** Its growth is 72.1%.

**Q.** COC(=O)[C@]1(C)CCC[C@]2(C)[C@H]3C[C@H]4C(C(C)C)=C[C@]3(CC[C@H]21)[C@@H]1C(=O)N(CCC#N)C(=O)[C@@H]14 was tested. Which growth did it give?
**A.** The growth was 44.4%.

**Q.** For Cc1ccn2cc(Cc3cc(=O)oc4c3ccc3ccccc34)c(=O)nc2c1, which growth is on record?
**A.** Its growth is 86.1%.

**Q.** CCOC(=O)C(C)(CSSCC(C)(NC(=O)c1ccc2ccccc2c1)C(=O)OCC)NC(=O)c1ccc2ccccc2c1 (stereo not given) was tested. Which growth did it give?
**A.** Its growth is 98.8%.

**Q.** With N#Cc1c(N)[nH]c(S)c1C#N as the compound, how does the growth read?
**A.** The growth was 99%.

**Q.** With Cc1cn(-c2cc(C(=O)Nc3cccc(C#Cc4cccc5[nH]nc(N)c45)c3)cc(C(F)(F)F)c2)cn1 as the compound, how does the growth read?
**A.** Its growth is 25.1%.

**Q.** For N#Cc1ccc(NC(=O)Nc2cccc(C#N)c2)cc1, which growth is on record?
**A.** The growth was 68.6%.

**Q.** CN(C)c1ccc(/C=C\C(=O)c2ccccc2)cc1 was tested. Which growth did it give?
**A.** Its growth is 76.6% and 81.7% and 75.5%.

**Q.** Which growth does the source give for CC(C)(C)c1ccc(Cn2cc(CSc3nc4ccccc4s3)nn2)cc1 here?
**A.** Its growth is 93.7%.

**Q.** Cc1nn(-c2ccccc2)c(Oc2ccc(Cl)cc2)c1/C=N\N=c1/sc2ccccc2n1C was tested. Which growth did it give?
**A.** The growth was 78%.

**Q.** For O=C(O)C(O)c1ccccc1 (stereo not given), which growth is on record?
**A.** Its growth is 97.3%.

**Q.** For CCCCOC(=O)c1c(C)[nH]c(/C=C2\N=C(c3ccc[nH]3)C=C2OC)c1C, which growth is on record?
**A.** Its growth is 8.01% (active).

**Q.** O=C1NC(=C(Cl)Cl)/C(=N/S(=O)(=O)N2CCC(C3(C(F)(F)F)N=N3)CC2)N1 was tested. Which growth did it give?
**A.** Its growth is 77%.

**Q.** Which growth does the source give for O=C(Nc1ccc(OCc2nnc(-c3ccccc3)o2)c(F)c1)Nc1ccc(Cl)c(Cl)c1 here?
**A.** The growth was 58.5%.

**Q.** Which growth does the source give for O=C(O)CCC(=O)Nc1nnc(-c2ccccc2)s1 here?
**A.** Its growth is 92.2%.

**Q.** For C=C(C)[C@@H]1CC[C@]2(C(N)=O)CC[C@]3(C)[C@H](CC[C@@H]4[C@@]5(C)C/C(=C/c6cccnc6)C(=O)C(C)(C)[C@@H]5CC[C@]43C)[C@@H]12, which growth is on record?
**A.** The growth was 3.16% [100 µM] (active).

**Q.** With Cc1ccc(C(C)C)cc1C(=O)C[n+]1ccccc1 as the compound, how does the growth read?
**A.** Its growth is 115%.

**Q.** How did the growth turn out when O=c1[nH]c([C@@H]2CCCN2)nc2c1oc1ccc(Cl)cc12 was run?
**A.** The growth was 101%.

**Q.** Which growth does the source give for CCCCN1CCN(c2ccc3nc(-c4ccc5nc(-c6cc(OC)c(OC)c(OC)c6)[nH]c5c4)[nH]c3c2)CC1 here?
**A.** Its growth is 85.7%.

**Q.** For COc1ccc2c(c1)C(=O)/C(=C/c1ccc([N+](=O)[O-])o1)O2, which growth is on record?
**A.** The growth was -42.3% (active).

**Q.** O=C1CC(N2C(=O)/C(=C/C(Cl)=C\c3ccc([N+](=O)[O-])cc3)SC2=S)C(=O)N1c1ccc(Cl)cc1 (stereo not given) was tested. Which growth did it give?
**A.** The growth was 21.3%.

**Q.** Which growth does the source give for N#Cc1c(-c2ccc(Cl)cc2)nc(NN=Cc2cccc(O)c2)nc1N1CCOCC1 here?
**A.** Its growth is 66.6%.

**Q.** CCS(=O)(=O)CCCl was tested. Which growth did it give?
**A.** Its growth is 99.8%.

**Q.** How did the growth turn out when Cn1c(=O)c2[nH]c(CCCCCCCCc3nc4ccccc4[nH]3)nc2n(C)c1=O was run?
**A.** Its growth is 59.4% and 71.2%.

**Q.** Nc1ccc(O)c(C(=O)O)c1 was tested. Which growth did it give?
**A.** The growth was 89.4% and 104% and 106%.

**Q.** Which growth does the source give for Clc1ccc(C(Cn2ccnc2)OCc2ccsc2Cl)c(Cl)c1 (stereo not given) here?
**A.** Its growth is 6.05% (active).

**Q.** Which growth does the source give for Oc1ccc2ccccc2c1N=Nc1nccs1 here?
**A.** Its growth is -44.3% (active).

**Q.** For O=C1c2ccccc2C(=O)N1/N=C/c1ccc2c(c1)OCO2, which growth is on record?
**A.** Its growth is 88.1%.

**Q.** For Cc1ccc(Nc2c(C(N)=O)cnc3ccc(-c4csc(N)n4)cc23)cc1, which growth is on record?
**A.** Its growth is 109%.

**Q.** CCCCCCNC(=O)Oc1ccc(/C(=C(/CC)Cc2ccccc2)c2ccc(OCCN(CC)CC)cc2)cc1 was tested. Which growth did it give?
**A.** The growth was 55.2%.

**Q.** How did the growth turn out when O=C(O)CNS(=O)(=O)c1ccc(OCCOc2ccc(S(=O)(=O)NCC(=O)O)cc2)cc1 was run?
**A.** The growth was 98.7%.

**Q.** With O=C1NCc2ccc3c(-c4cccc(Cl)c4)c[nH]c3c21 as the compound, how does the growth read?
**A.** Its growth is -4.05% (active).

From PubChem BioAssay (NCI)
